These results are taken from PubChem BioAssay AID1053124 (Broad Institute, 2014).

Structures are written as SMILES. Measured potencies and affinities stand elsewhere. Unmarked numbers belong to inactive results.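 Rule for the calls: active = cell killing whose fitted half-effect concentration is at most twice the top valid dose tested; inconclusive = flat curve with 30 to 70% killing, or a poor fit; inactive = effect in the rising direction, plus the rest.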

The assay in a line: viability loss in A549 lung cells – cell-based, ATP luminescence, cherry-pick, set 2, cytotoxicity control, dose response (AID 1053124).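 Note: 0% = neutral control wells and -100% = mitoxantrone 10 µM positive control.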 The settings on record: ATP luminescence (CellTiter-Glo), 72 h; series mostly up to 26 µM; activity change, negative = cytotoxicity: at the top concentration. In general terms: ATP-based viability assays read luminescence as a measure of living cells.
Consider `Nc1ccc2nc(-c3ccccc3)cnc2c1`, for which the “activity change, negative = cytotoxicity” value is -14.6%.
In the case of `CCOc1ccc(NC(=O)CN(C)C(=O)CCCNC(=O)c2ccc(Cl)cc2)cc1OCC`, the “activity change, negative = cytotoxicity” value is -3.8%.
The result for `Clc1cccc(CN2CCN(Cc3nc(CCc4ccccc4)no3)CC2)c1` reads -8.4%.
As to `Cc1c(Nc2c3ccccc3nc3ccccc23)c(=O)n(-c2ccccc2)n1C`, the “activity change, negative = cytotoxicity” value was 5.87%.
The result for `CC1(C)CC(=O)C2=C(C1)OC(N)=C(C#N)[C@@H]2c1ccccc1[N+](=O)[O-]` reads -2.34%.
To `COc1cccc2c(=O)c3c(cnn3C)n(C)c12` belongs -8.72%.
Take `CSC1=NSC2=NC(=O)/C(=C/c3coc4ccc(O)cc4c3=O)C(=N)N12`: the “activity change, negative = cytotoxicity” value was -7.15%.
The result for `CC1CC(C)CN(CCCNC(=O)CCC(=O)N2CC(C)Oc3ccccc32)C1` (centres undefined) reads -7.74%; that for `CCOC(=O)c1c2ccc(OCC(=O)NN)cc2n2ccccc12`, -10.5%.
As for `O=c1[nH]c2ccccc2nc1/C=C/c1ccccc1`, the “activity change, negative = cytotoxicity” value is -12.7%.
For the compound `CCCN1CCN(C(=O)c2ccc(CS(=O)c3ccc(Br)cc3)o2)CC1` (centres undefined), the “activity change, negative = cytotoxicity” value was -6.12%.
Turning to `CCc1nc2ccc(C(=O)NCCc3c[nH]c4ccccc34)cn2c1N(C=O)CCC(C)C`, the “activity change, negative = cytotoxicity” value was -8.29%.
`Cc1c(C(=O)NCc2ccc3c(c2)OCCO3)sc(=O)n1Cc1ccccc1F`: the “activity change, negative = cytotoxicity” value is -0.515%.
`COCCNC(=S)N/N=C/c1ccc(-c2ccc([N+](=O)[O-])cc2)o1`: the “activity change, negative = cytotoxicity” value is -6.8%.
With `Nc1cccc2c1C(=O)N(c1ccccc1)C2=O`, the “activity change, negative = cytotoxicity” value was -10.7%.
On to `COc1cc(/C=C(\C#N)C(=O)NC(C)C)cc(Cl)c1O`, for which the “activity change, negative = cytotoxicity” value was -7.73%.
To `O=C(/C=C/c1ccccc1)C1=C(O)C(=O)N(CCO)C1c1ccc2c(c1)OCO2` (centres undefined) belongs -9.53%.
To `Cc1cc2cc(CNC(=O)c3ccco3)ccc2n1C` belongs -11%; to `O=C(c1ccc(F)cc1)C1CCN(C(=O)Nc2ccccc2Cl)CC1`, 2.67%; to `CN1CCc2c(sc(NC(=O)C3CCCCC3)c2C(N)=O)C1`, 1.99%.
With `CCn1c(=NC(=O)CSC(C)=O)sc2cc(OC)ccc21`, the “activity change, negative = cytotoxicity” value was -8.33%.
With `COc1cc(C(=O)OCC(C)=O)cc(NC(=O)c2ccco2)c1OC`, the “activity change, negative = cytotoxicity” value was -0.686%.
The result for `COc1ccc(NC(=O)C2CCC(CNS(=O)(=O)c3cccs3)CC2)cc1` (centres undefined) reads -6.87%; that for `O=C(NS(=O)(=O)c1ccc(Cl)s1)c1ccccc1`, -7.08%.
`Cc1cc(C)nc(SCC(=O)Nc2ccc(S(=O)(=O)Nc3onc(C)c3C)cc2)n1`: the “activity change, negative = cytotoxicity” value is 2.09%.
Consider `Cc1nc(CCNC(=O)Cc2ccc(Cl)cc2)cs1`, for which the “activity change, negative = cytotoxicity” value was -3.11%.
The result for `O=c1oc2c(CN3CCN(CCO)CC3)c(O)ccc2cc1-c1ccccn1` reads 6.89%.
To `Cn1cnc(S(=O)(=O)Nc2ccc(OC(F)(F)F)cc2)c1` belongs 0.518%; to `Cc1cccn2c(=O)c3cc(C(N)=S)c(=N)n(CCCN4CCOCC4)c3nc12`, 2.11%; to `CC(=O)Oc1ccc(C(=O)Nc2cc(C)on2)cc1`, 1.55%.
Turning to `CSc1ccc(Cn2c(C)c(C(=O)NCCC#N)sc2=O)cc1`, the “activity change, negative = cytotoxicity” value was 2.6%.
`O=c1[nH]c(Nc2ccccc2Cl)cc2ccccc12`: the “activity change, negative = cytotoxicity” value was -5.32%.
`CSCCC1(C(=O)O)NC(c2ccccc2O)C2C(=O)N(C(C)C)C(=O)C21` (centres undefined): the “activity change, negative = cytotoxicity” value is 2.79%.
To `O=C(Cc1csc(-c2ccccc2)n1)NCc1ccccc1F` belongs 0.178%; to `Cc1oc(/N=C/c2ccc(F)cc2)c(C#N)c1C`, 0.872%; to `Nc1ccc(C#Cc2ccc3c(=O)c4ccccc4oc3c2)cc1`, -9.82%.
In the case of `COc1ccccc1OCc1ccc(C(=O)N(C)c2ccccc2)o1`, the “activity change, negative = cytotoxicity” value is -0.768%.
The result for `N#C/C(=C\c1ccc(N2CCOCC2)o1)C(=O)NCCc1ccccc1` reads -8.25%.
For `Cc1cc(=O)oc2cc(OC(=O)c3cncc(Br)c3)ccc12`, the “activity change, negative = cytotoxicity” value is -8.82%.
